APP 5UTR inh = APP translation inhibition; SH-SY5Y APP 5'UTR-luciferase reporter, luminescence; inhibition, % at 2 µM; 190,000 tested, 0.82% active;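 active = inhibition above a set limit, derived from the sample mean plus 3 SD, cut at about 45% in these data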
Ba/F3 V617F tox = lowers viability of Ba/F3 cells expressing EpoR and JAK2V617F | 220,000 tested, 1.1% active | AID 1446 | inhibition, % at 5.6 µM | ATP luminescence;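 active = inhibition above the campaign mean plus 3 SD over all tested compounds, cut at about 24% in these data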;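 also: cytokine-independent growth of Ba/F3 cells driven by EpoR plus mutant JAK2; 0% = DMSO-treated cells and 100% = JAK inhibitor I control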
aSyn 5UTR inh = MLPCN primary screen, SNCA 5' untranslated region; alpha-synuclein 5'UTR reporter, inhibitor activity; inhibition, % (tested at 7.5 µM); 300,000 tested, 0.82% active; in the data active = inhibition above about 60%;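 also: H4 neuroglioblastoma cells stably carrying SNCA 5'UTR luciferase fusion; 0% = DMSO wells and 100% = positive control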
IEC-6 cytotox = IEC-6 cytotoxicity, counter-screen for KLF5 inhibitors; luminescence viability; inhibition, % at 5 µM; 290,000 tested, 0.78% active; AID 1825; in the data active = inhibition above about 22%;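 also: 0% = plate median of test compound wells and 100% = cytotoxic reference compound wells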
KLF5 inh = kruppel-like factor 5 inhibition; DLD-1 KLF5 promoter-luciferase reporter, luminescence; inhibition, % at 5 µM; 290,000 tested, 0.23% active;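 active = inhibition above a per-plate limit of that plate's mean compound inhibition plus 3 SD, cut at about 60% in these data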;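 also: 0% = DMSO wells and 100% = LY294002 at 200 µM; higher means less KLF5 promoter-driven luciferase light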
BaF3 parental = reduces parental Ba/F3 cell viability, JAK2V617F counter-screen; inhibition, % at 5.6 µM; CellTiter-Glo ATP luminescence; AID 1486; 220,000 tested, 1.1% active;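 active = inhibition above a per-campaign cutoff, the mean inhibition of all tested compounds plus 3 SD, cut at about 27% in these data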;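 also: 0% = DMSO wells and 100% = JAK Inhibitor I control wells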
* hit, by the source's call; · = no result given. Sampled rows, rich in hits. Any-hit rate of the full collection: about 2.2%.

SMILES	APP 5UTR inh	Ba/F3 V617F tox	aSyn 5UTR inh	IEC-6 cytotox	KLF5 inh	BaF3 parental
CC(=O)NCCc1ccc(S(=O)(=O)Nc2ccc(NC(=O)c3ccc(F)cc3)cc2)cc1	·	·	-9	-1	2	·
CCNS(=O)(=O)c1ccc(CCC(=O)NCc2ccc3c(c2)OCO3)cc1	·	·	3	0	-56	·
Cc1ccc2oc(C(=O)NCc3ccc(S(N)(=O)=O)cc3)cc(=O)c2c1	·	·	-5	-13	-46	·
Cc1noc(C)c1COC(=O)c1cnc(Cl)c(Cl)c1	-2	-4	-2	-3	3	-4
Cc1ccc(C(C)C)c(OCc2ccc(C(=O)N/N=C/c3ccc(O)cc3O)cc2)c1	75*	3	96*	11	47	6
COc1cc(NC(=O)COC(=O)CO/N=C(\C)c2ccc3c(c2)OCO3)cc(OC)c1OC	·	·	-1	·	·	·
Cc1cccc(C(=O)Nc2cccc3cccnc23)c1	·	·	-56	8	-94	·
COc1cc2nc(N(CCCN(C)C)C(=O)c3ccc(S(=O)(=O)N4CCc5ccccc5C4)cc3)sc2cc1OC	·	·	-11	·	·	·
O=C(N/N=C/c1cc([N+](=O)[O-])ccc1O)c1ccc(COc2ccc3c(c2)CCC3)o1	·	·	87*	7	26	·
CN1c2cccc3cccc(c23)N(C)C1(C)C	3	27*	11	5	-1	58*
C/C(O)=c1/c(=O)nc2cccc3c2=c1c1ccccc1c3=O	·	·	35	6	0	·
CC(C)(O)C#Cc1ccc([C@@H]2C[C@H]3CN(c4ccccc4)C(=O)[C@]34CCCN24)s1	82*	2	3	4	-2	5
O=C(O)c1ccccc1C(=O)Nc1ccc(Oc2ccc3ccccc3c2)cc1	22	46*	23	14	-28	38*
Cn1nc(-c2ccccn2)nc2c(=O)n(C)c(=O)nc1-2	59*	99*	94*	99*	105*	105*
CC(C)C(NS(=O)(=O)c1cccc2nsnc12)C(=O)NC1CCCCC1C (stereo not drawn)	·	·	29	7	-22	·
CC(=O)c1ccccc1NC(=O)c1ccc(N2CCCC2=O)cc1	·	·	-51	·	·	·
CCn1nc(C)c(CNC(=O)c2cc(COc3ccc(F)cc3Cl)on2)c1C	·	67*	-10	9	-7	64*
C=CC(=O)N=c1sc2ccccc2n1-c1ccccc1	39	3	70*	13	-14	2
Cc1cc(C(=O)CSc2nnc(N)s2)c(C)n1Cc1cccs1	-136	-1	69*	-1	-82	0
CC12CC3(C)CC(C)(C1)CC(C(=O)NCCc1ccc(S(N)(=O)=O)cc1)(C2)C3	·	·	-6	6	-2	·
CCOC(=O)c1c(/N=C/N(C)C)sc(C(=O)OC)c1C	3	-2	14	6	-10	-1
COCCNC(=S)N1CCC(C(=O)c2ccc(C)cc2)CC1	·	·	-20	0	-8	·
CCN1CCN(C(=S)Nc2ccc(Cl)cc2)CC1	-5	25*	-5	-1	14	35*
O=C(Nc1cnn(Cc2ccc(F)cc2)c1)c1noc2c1CCCC2	-59	55*	-105	19	16	58*
Cc1ccc(Nc2nc(N)nc(CN3CCC(C)CC3)n2)c(C)c1	-16	-2	-19	6	-9	89*
SMILES	APP 5UTR inh	Ba/F3 V617F tox	aSyn 5UTR inh	IEC-6 cytotox	KLF5 inh	BaF3 parental
CC1(C)CC(=O)C(C(=S)Nc2ccc(F)cc2)=C(NCCN2CCOCC2)C1	3	2	-9	-2	-10	6
COc1ccc(C2=Nc3cccc4cccc(c34)N2)cc1	-2	-4	2	4	-19	-3
Cc1cccn2c(CN[C@H]3CCCCNC3=O)c(C(=O)N3CCOCC3)nc12	-19	7	-2	4	13	5
Cc1ccc(NC(=O)c2cccs2)cc1	-75	-1	-145	-1	-92	4
CC(OC(=O)/C=C/c1ccc2ccccc2n1)C(=O)Nc1ccc(S(N)(=O)=O)cc1 (stereo not drawn)	·	·	17	·	·	·
CCN1/C(=C/c2ccc3cc(C)ccc3[n+]2C)Sc2ccc3sccc3c21	20	78*	·	16	-12	62*
CCn1ncc(Cl)c1C(=O)Nc1ccc2c(c1)CCC2	·	·	-51	14	-35	·
CC1CCC(C(C)C)C(OCC(O)CN2CCCC(C)C2)C1 (stereo not drawn)	-6	-1	-43	-8	-30	6
CSc1ccccc1NC(=O)c1c(Br)cnn1C	51*	3	20	1	-31	3
COc1cc(C2C(C#N)=C(N)Oc3cc(O)ccc32)cc(OC)c1OC (stereo not drawn)	94*	-2	58	0	4	1
O=C(NCC(=O)N1CCCCC1)c1ccc(Br)o1	·	·	-46	-6	-95	·
COc1ccc(N2CCN(C(=O)c3ccc(Br)o3)CC2)cc1	·	·	-12	-2	-16	·
Cn1nc(-c2ccc(N3CCCCC3)c(NC(=O)c3ccco3)c2)c2ccccc2c1=O	11	0	67*	-1	-20	4
Cc1csc(SCC(=O)c2cc(C)n(Cc3cccs3)c2C)n1	-120	-5	73*	0	-33	2
Cc1cc(C)n(CCC(=O)N/N=C/c2c(O)ccc3ccccc23)n1	·	-1	73*	5	40	-8
COc1ccc(S(=O)(=O)Nc2ccc(Oc3ncccn3)c(Cl)c2)cc1	46*	-3	0	0	5	5
Cc1ccc(N/C(N)=N/c2nc(C)cc(N3CCCCC3)n2)c(C)c1	12	71*	-1	21	10	66*
COc1ccc(NC(=O)c2ccc3c(=O)n(-c4ccc(OC)cc4OC)c(=S)[nH]c3c2)cc1	-2	-2	-5	-1	-24	2
CCn1c(SCC(=O)Nc2ccccc2)nnc1-c1cccs1	·	-3	8	-6	-22	-3
CCCC(=O)Nc1sc2c(c1C#N)CCCCC2	-14	1	-167	5	-162	5
S=c1[nH]nc(-c2cccc3ccccc23)n1-c1cccnc1	·	52*	-13	-3	-18	50*
O=C(/C=C1\NC2(CCCC2)Cc2ccccc21)C(=O)N/N=C/c1ccccc1O	67*	-3	74*	-5	-28	7
O=C(Nc1nc2ccc(S(=O)(=O)N3CCCCC3)cc2s1)C1CCCO1 (stereo not drawn)	-2	-2	21	-1	-24	6
CCCCCCCCCCCCCCCC[n+]1cccc2ccccc21	23	101*	·	28*	-5	82*
c1coc(CNc2nc(-c3cccs3)cs2)c1	-40	1	107*	3	-54	3
